Screening results (PubChem)
In the library only some 1.6% were active in any assay of this set; here they are far more common.
IMPase Li inh: cell-permeable IMPase inhibitors with lithium potentiation; 210,000 tested, 0.35% active; CHO-M1 cells, IP1 TR-FRET (IP-One), carbachol + lithium; Potency, µM (top dose mostly 59.4 µM), usual class: inhibitors; AID 1457;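 also: IP1 builds up when IMPase is blocked and the TR-FRET signal falls; nearly all actives have a fitted effect of over 50% in size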
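Readout is a homogeneous TR-FRET IP1 immunoassay (Ex 320, Em 665 and 620), where raised cytosolic IP1 lowers signal. Cells were CHO-M1 treated 30 min at 37C with test compounds plus a little lithium; AC50 values came from Hill-equation fitting.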
NPSR antagonist: blocks cAMP signaling of the human neuropeptide S receptor; Q6W5P4; CHO-NPSR cells, cAMP TR-FRET, antagonist mode; 220,000 tested, 1% active; Potency, µM (top dose mostly 38.3 µM), usual class: inhibitors; also: nearly all actives have a fitted effect of over 50% in size
HttQ103 aggreg: mutant huntingtin aggregation inhibition; 220,000 tested, 1.1% active; Potency, µM (highest dose often 46.1 µM), actives largely listed as inhibitors; PC12 HttQ103-GFP aggregates, Acumen cytometry, 40 h; AID 1688; also: nearly all actives have a fitted effect of over 60% in size
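Steps: seed 1500 PC12 HTTQ103-GFP cells/well; add tebufenozide, 100 nM final; add compound titration; add ATPLite reagent; quantify GFP aggregates by laser scanning cytometry.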
IMPase cell inh: IMPase inhibition in cells. AID 901. 120,000 tested, under 10 active. P97697. inhibition (IP1 accumulation), % at 46.1 µM. CHO-M1 cells, IP1 accumulation, HTRF TR-FRET ratio; active = well fitted curve in the direction sought with a large enough effect in the signal ratio, not every such curve was filed as active; inconclusive = small, poorly fitted or top-dose-only effect, or a change in a side signal; inactive = no such curve, though single readings can be large or run the other way; the % refers to the signal ratio;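 also: cells stimulated with carbachol in lithium chloride buffer; higher means more IMPase inhibition seen as more IP1 and lower FRET ratio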
Target sequence (P97697 whole entry, looked up): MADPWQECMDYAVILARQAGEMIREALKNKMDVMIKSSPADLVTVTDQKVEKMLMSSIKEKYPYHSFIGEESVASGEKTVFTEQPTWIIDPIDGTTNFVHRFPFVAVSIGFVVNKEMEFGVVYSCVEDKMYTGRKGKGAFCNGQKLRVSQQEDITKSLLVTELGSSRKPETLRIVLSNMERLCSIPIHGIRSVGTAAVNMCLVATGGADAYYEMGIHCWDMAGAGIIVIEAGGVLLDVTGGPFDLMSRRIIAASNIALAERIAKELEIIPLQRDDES
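Cellular IMPase inhibition is scored as a rise in cytosolic IP1, detected by competitive TR-FRET between d2-labelled IP1 and a europium anti-IP1 antibody. M1-expressing CHO cells were stimulated with carbachol for 30 min at 37C, with lithium (50 mM LiCl) present in the buffer.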
LMNA splice mod: modulators of lamin A splicing | HeLa LMNA splicing GFP/RFP minigene ratio, 48 h | 200,000 tested, 0.01% active | Potency, µM (series often up to 46.1 µM), usual class: inhibitors | AID 1487; active = well fitted inhibition curve with a large enough effect in the signal ratio, with a control signal flat, not every such curve was filed as active; inconclusive = small, poorly fitted or top-dose-only effect, or effect the other way, or a change in a side signal; the % refers to the signal ratio
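S3 HeLa cells stably expressing lamin A-EGFP splicing minigene plus DsRed2, 600 cells/well, 48 h compound exposure at 37C. Laser-scanning cytometry; analysed as GFP (500-530 nm)/RFP (575-640 nm) total intensity ratio; 0.5% DMSO vehicle.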
HTT cytoprotect: protects HTT-Q103 PC12 cells, measured by ATP; PC12 HTT-Q103 induced, cytoprotection, ATP luminescence, 40 h; Potency, µM (top dose mostly 56.4 µM), actives largely listed as activators; 230,000 tested, 0.14% active; also: nearly all actives have a fitted effect of over 45% in size
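Compounds were screened for protection of PC12 cells against cell death after tebufenozide induction (100 nM final) of mutant Huntingtin exon 1 (Q103) fused to GFP.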
Numbers stand for hits; 0 = inactive; ? = inconclusive; - = no result shown; [ ] = dose if it differs, or a comment. Unless noted, calls follow the shape of the dose curve; as a rule, active = well fitted curve in the direction sought with a large enough effect; inconclusive = small, poorly fitted or top-dose-only effect, or another doubt; inactive = no such curve, though single readings can be large; an effect the other way counts as inactive or inconclusive.

SMILES	IMPase Li inh	NPSR antagonist	HttQ103 aggreg	IMPase cell inh	LMNA splice mod	HTT cytoprotect
COC(=O)c1cc(C)sc1NC(=O)C1CC=CCC1C(=O)O (stereo not given)	11µM	?	0	?	0	0
Cn1c(SCC(=O)Nc2nccs2)nnc1-c1ccncc1	0	0	0	0	0	0
CN(C)S(=O)(=O)c1ccc(-c2csc(N/N=C/c3ccc(O)cc3)n2)cc1	-	12.6µM	0[9.22 µM]	-	-	0[10 µM]
COc1cccc(Nc2nc(NCCO)c3ccccc3n2)c1	0	0	8.91µM	0	0	0
NC(=O)C/C=C\CC(N)=O	0	-	-	-	-	0[10 µM]
CCN(CC)c1ccc2cc(-c3nnc(-c4ccccc4)o3)c(=O)oc2c1	0	0	7.08µM	0	?	0[10 µM]
O=C(c1ccco1)N1CCn2cccc2C1c1ccccc1 (stereo not given)	0	0	0	-	-	0.891µM
NC(N)=N[C@H](CCC(=O)O)C(=O)O	-	-	-	0	-	0[1.9 µM]
N#Cc1c(-c2ccc(Cl)cc2)nc2n(c1=O)CCCS2	?	0	0	0	0	0
COC(=O)c1sccc1NC(=O)c1ccc(C)o1	0	0	0	0	0	0
O=c1[nH]c(=O)n(C2CC(O)C(CO)O2)cc1C(F)(F)F (stereo not given)	0	-	-	-	-	0
O[C@@H](c1cc([C@@]23C[C@H]4CC[C@@H]2C[C@H](C4)C3)nc2c(Cl)cc(Cl)cc12)C1CCCCN1 (stereo not given in full)	0	-	-	-	-	-
Cc1ccccc1-c1cncnc1NCc1cccnc1	0	-	-	-	0	0
N#Cc1c(-c2ccc(Br)cc2)nc2n(c1=O)CCCS2	8.9µM	0	0	0	0	0[10 µM]
O=C(NC(NC(=S)Nc1ccc(Cl)cc1Cl)C(Cl)(Cl)Cl)c1cccc([N+](=O)[O-])c1 (stereo not given)	0	10µM	?	0	?	0
Cc1ccc(-n2nc3c(n2)/C(=N/O)CC/C3=N\O)cc1	0	0	0	0	0	0[10 µM]
O=C(Nc1nc(-c2cccs2)c(C(=O)C(F)(F)F)s1)c1ccco1	10µM	10µM	0	-	?	0
COc1cccc(Nc2nc(NCC3CCCO3)c3ccccc3n2)c1 (stereo not given)	0	?	10µM	0	0	0
CCOC(=O)N/N=C\c1ccc([N+](=O)[O-])o1	0	0	0	0	0	0
Cc1ccc(-c2csc(N3CCC(NS(=O)(=O)c4ccc5c(c4)OCCO5)CC3)n2)cc1	0	?	6.31µM	0	0	?
Cc1ccccc1NC(=O)CSc1nc2c(c(-c3ccco3)c1C#N)CCCC2	?	10µM	0[9.22 µM]	0	0	0
CC1(C)CC(=O)C(C(c2cccc(O)c2O)C2C(=O)CC(C)(C)CC2=O)C(=O)C1	0	-	-	-	-	0[10 µM]
O=C1NC(=S)S/C1=C\C=C\c1ccc([N+](=O)[O-])o1	-	7.94µM	?	-	-	0[10 µM]
COc1ccccc1NS(=O)(=O)c1cc(N2Cc3ccccc3C2=N)ccc1N1CCOCC1	0	2.51µM	0	-	?	0
CN1\C(=C/C=C/C=C/C=[N+](C)C)C(C)(C)c2ccccc21	0	10µM	10µM	-	0[9.22 µM]	0
SMILES	IMPase Li inh	NPSR antagonist	HttQ103 aggreg	IMPase cell inh	LMNA splice mod	HTT cytoprotect
Cc1cccc(C)c1NC(=O)c1c(-c2ccccc2)noc1C	0	0	?	0	0	0
COc1ccc2c(c1)Sc1ccccc1N2	0	0	7.94µM	-	?	0[10 µM]
COc1cccc(C2C(C(=O)c3cccs3)=C(O)C(=O)N2c2cc(C)on2)c1 (stereo not given)	10µM	0	0	?	0	0
COc1ccc(N(C(=O)CCl)C(C(=O)NCCc2ccccc2)c2cccs2)cc1Cl (stereo not given)	0	?	0[9.22 µM]	0	?	0[10 µM]
Cc1cc(Sc2ncnc(N)c2[N+](=O)[O-])ncn1	0	0	4.47µM	-	?	0[10 µM]
CC(C)(C)OC(=O)NCC(=O)Oc1cc2oc(=O)cc(-c3ccccc3)c2cc1Cl	0	0	4µM	-	?	0[10 µM]
COc1ccccc1OC(=O)Oc1ccccc1OC	-	-	0	-	?	0
